Where “and” joins values, the source holds several entries; their conditions need not be identical. Equal values may be shown once. Results filed as inconclusive are left out. Calls of active or inactive are those of the source. Unless noted, the call rests on the fitted dose curve; in most records, active means well fitted curve in either direction with a large enough effect (not every such curve was filed as active); inconclusive means small, poorly fitted or top-dose-only effect, or another doubt; inactive means flat fitted curve, though single readings scatter.
Assays:
[1] = AP1 Signaling Pathway (AID 357);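 further: ME-180 reporter cells stimulated with EGF at its EC50 level; on the % scale 0 is the no-effect control and ±100 the full control effect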
Procedure, shortened: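 Modulation of EGF-driven AP-1 transcription was assessed with a beta-lactamase reporter in ME-180 cells. Compound and EC50 EGF were co-incubated 5 hours at 37 °C before 2.5-hour CCF4 loading at room temperature and dual-emission reading.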

[2] = biological target: Cytochrome P450 1A2 (Homo sapiens) (UniProt P05177); assay: p450-cyp1a2 (AID 410; calls by dose curve; further: potency means the concentration at half of the fitted maximal effect;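 on activity change, negative = inhibition: -100% = full effect of reference inhibitor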)
Procedure, shortened: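 20nM CYP1A2, 100uM Luciferin-ME (=Km), 100mM KPO4; cpd 10 min RT; +NADPH regen, 60 min RT; stop/detect 20 min; luminescence. Normalized to furafylline 57 uM = full inhibition.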

[3] = NFAT Signaling Pathway (AID 444); settings: Jurkat NFAT-bla M1, carbachol, beta-lactamase ratio, 5 h;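 further: carbachol stimulus at about its EC50 of 1 µM final; on the % scale 0 is the no-effect control and ±100 the full control effect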
Procedure, shortened: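 Read-out: CCF4 FRET ratio (460 nm/530 nm) after 1 h RT dye loading, used for %activity and AC50 from titration series. Cells: Jurkat NFAT-β-lactamase/M1 line, treated with compound plus 1 uM carbachol for 5 h, 37 °C.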

[4] = Stat Signaling Pathway (AID 446);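 further: ME-180 cervical cancer cells given 40 pM IL-6 alongside compound; SIE-controlled beta-lactamase reporter measured as 460/530 nm FRET emission ratio; on the % scale 0 is the no-effect control and ±100 the full control effect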
Procedure, shortened: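 Overnight-plated ME-180 cells bearing a STAT Inducible Element beta-lactamase reporter; 5 h co-exposure to compound and 40 pM IL-6; values normalized to 300 pM IL-6 and 125 nM JAK inhibitor controls.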

[5] = biological target: Glucocorticoid receptor (Homo sapiens) (UniProt P04150); assay: GR-GFP Redistribution (AID 450;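 active means compounds whose dose series gives a full or clear partial fitted curve of increased nuclear translocation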; further: potency means the concentration at half of the fitted maximal effect); settings: U2OS GR-GFP nuclear translocation, laser cytometry, 2 h
[6] = biological target: Glucocorticoid receptor (Homo sapiens) (UniProt P04150); assay: GR-EFC Redistribution (AID 451; calls by dose curve; further: potency means the concentration at half of the fitted maximal effect); settings: CHO-K1 GR-EFC translocation, beta-gal luminescence, 2 h
Procedure, shortened: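 Translocation of GR-ED fusion to nuclear EA restores b-gal, read by luminescence after 1 h room-temperature detection. Engineered CHO-K1 biosensor cells, 1,000/well, exposed 2 h at 37 C to titrations up to 46 uM final.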

[7] = biological target: Mitogen-activated protein kinase 10 (Mus musculus) (UniProt Q61831); assay: JNK3 AlphaScreen Assay (AID 530);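 further: kinase came from lysate of stimulated human HepG2 cells; signal reports phosphorylation of biotinylated GST-cJun 1-79 at Ser73 with 10 µM ATP; on the % scale 0 is the no-effect control and ±100 the full control effect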
Procedure, shortened: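 Kinase buffer: 20 mM Tris-HCl pH 7.6, 10 mM MgCl2, 1 mM DTT, 0.1 mM Na3VO4, 0.01% Tween-20; ATP 10 uM. Substrate biotin-GST-cJun(1-79), enzyme from activated HepG2 lysates. Detection by Ser73 phospho-antibody AlphaScreen.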

[8] = qHTS Assay for Lipid Storage Modulators (AID 1519; calls by dose curve); settings: Drosophila S3 cells, BODIPY lipid droplet/cell ratio, laser cytometry, cells loaded with oleic acid
Procedure, shortened: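 Cells seeded at 5,000 per well were treated with compounds over a concentration series and loaded with oleic acid (400 uM, as added). Lipid droplet fluorescence (488 nm excitation, 500-530 nm channel) was read by laser-scanning cytometry and normalized to 20 uM Triacsin C.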

[9] = biological target: Ubiquitin carboxyl-terminal hydrolase 1 (Homo sapiens) (UniProt O94782); assay: Inhibitors of USP1/UAF1: Pilot qHTS (AID 504865; active means well fitted curve in the direction sought with a large enough effect; an effect the other way counts as inactive or inconclusive;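 further: rhodamine fluorescence freed from ubiquitin-rhodamine substrate followed over time; top concentration of the series differs between compounds; on the % scale 0 is the no-effect control and ±100 the full control effect; nearly all actives have a fitted effect of over 35% in size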)
Procedure, shortened: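 USP1/UAF1 complex at 1 nM preincubated 15 min at room temperature with compound, then Ub-Rho substrate added at 150 nM final. Fluorescence (480/540 nm) read kinetically in 50 mM HEPES pH 7.8, 0.5 mM EDTA, 1 mM TCEP, 0.1 mg/ml BSA, 0.01% Tween-20.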

[10] = biological target: 3',5'-cyclic-AMP phosphodiesterase 4B (Homo sapiens) (UniProt Q07343); assay: qHTS Assay for Inhibitors of PDE-IV (AID 607; active means well fitted activation curve with a large enough effect in the main read-out, with a control signal flat, not every such curve was filed as active; further: % of control where 0% means no effect)
Procedure, shortened: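 Live HEK293 cells with a modified cyclic nucleotide-gated (CNG) channel report intracellular cAMP via membrane-potential dye fluorescence (ex 535/em 590 nm). Endogenous PDE-IV was targeted. Compounds were tested at up to 22.9 uM final; RO 20-1724 100 uM served as control.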

[11] = biological target: Cytochrome P450 2D6 (Homo sapiens) (UniProt P10635); assay: qHTS Assay for Inhibitors and Substrates of Cytochrome P450 2D6 (AID 891; active means well fitted curve in the direction sought with a large enough effect; an effect the other way counts as inactive or inconclusive; further: potency means the concentration at half of the fitted maximal effect; nearly all actives have a fitted effect of over 60% in size)
Procedure, shortened: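 Luminescent read-out of luciferin formed by 5 nM human CYP2D6 demethylating 30 uM Luciferin-ME EGE (Km level) over 60 min at room temperature after NADPH regeneration addition. Data normalized to full inhibition by 1.43 uM quinidine.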

[12] = biological target: ATP-dependent 6-phosphofructokinase (Trypanosoma brucei brucei) (UniProt O15648); assay: qHTS Assay to Find Inhibitors of T. brucei phosphofructokinase: hit validation (AID 492961; active means well fitted curve in the direction sought with a large enough effect; an effect the other way counts as inactive or inconclusive)
Procedure, shortened: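 ADP-Glo luminescence read-out of ADP formed by 1.25 nM PFK from 0.1 mM ATP and 0.5 mM F6P (TEA pH 8.0, 45 min, RT). Compounds titrated; activity normalized to no-enzyme and full-enzyme controls.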

[13] = biological target: Luciferin 4-monooxygenase (Photinus pyralis) (UniProt P08659); assay: Biochemical firefly luciferase enzyme assay for NPC (AID 624030; active means well fitted curve in the direction sought with a large enough effect; an effect the other way counts as inactive or inconclusive;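 further: purified P. pyralis luciferase at 10 nM with luciferin and ATP substrate; 0% = DMSO and -100% = full luciferase inhibition by PTC124 control; nearly all actives have a fitted effect of over 70% in size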)
Procedure, shortened: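 Direct inhibition of firefly luciferase enzyme (10 nM final, 50 mM Tris Acetate) assessed by luminescence within 5 minutes. Percent activity scaled between DMSO and PTC124 positive control, with concentration-effect curves classified by fit quality and response.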

[14] = qHTS profiling for inhibitors of Plasmodium falciparum proliferation (AID 504749; active means well fitted curve in the direction sought with a large enough effect; an effect the other way counts as inactive or inconclusive; further: potency means the concentration at half of the fitted maximal effect;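 on activity, negative = inhibition: 0% = DMSO vehicle and full inhibition = artemisinin control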; on all read-outs here: nearly all actives have a fitted effect of over 60% in size); settings: P. falciparum in erythrocytes, SYBR Green DNA, 72 h; for activity, negative = inhibition: at 12.8 µM (top of the series)
Procedure, shortened: (§1)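 In a 72 h erythrocytic culture (37 C, humidified, 5% CO2) at 2.5% hematocrit and 0.3% starting parasitemia, compounds were tested; SYBR Green I in detergent lysis buffer stained parasite DNA overnight.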

C2A = assay: as above; settings: P. falciparum in erythrocytes, SYBR Green DNA, 72 h; series mostly up to 28.7 µM
Procedure, shortened: as §1

CP185 = assay: as above; settings: P. falciparum in erythrocytes, SYBR Green DNA, 72 h; series mostly up to 28.7 µM
Procedure, shortened: as §1

FAB9 = assay: as above; settings: P. falciparum in erythrocytes, SYBR Green DNA, 72 h; series mostly up to 28.7 µM
Procedure, shortened: as §1

[15] = biological target: Lysosomal acid glucosylceramidase (Homo sapiens) (UniProt P04062); assay: Glucocerebrosidase-p2 (AID 348; in the data active means potency below about 10 µM; further: potency means the concentration at half of the fitted maximal effect); settings: purified GBA, blue fluorogenic substrate, 40 min
Procedure, shortened: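 Normal human glucocerebrosidase (0.2 nM) with blue fluorogenic substrate (80 uM final) in citrate/phosphate pH 5.9 with 10mM sodium taurocholate, 0.01% tween-20; 40 min RT, NaOH/glycine stop; fluorescence Ex 365/Em 440; AC50 from a titration from 0.6 nM upwards.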

[16] = biological target: Cytochrome P450 3A4 (Homo sapiens) (UniProt P08684); assay: qHTS Assay for Inhibitors and Substrates of Cytochrome P450 3A4 (AID 884; active means well fitted curve in the direction sought with a large enough effect; an effect the other way counts as inactive or inconclusive; further: on the % scale 0 is the no-effect control and ±100 the full control effect; nearly all actives have a fitted effect of over 50% in size)
Procedure, shortened: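 Luminescent readout of luciferin produced by CYP3A4 (20 nM) dealkylation of Luciferin-PPXE, 25 uM (its KM). NADPH-driven reaction ran 60 min at RT after 10 min compound preincubation; data scaled to 57 uM ketoconazole as 100% inhibition.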

[17] = biological target: Cytochrome P450 3A4 (Homo sapiens) (UniProt P08684); assay: qHTS Assay for Activators of Cytochrome P450 3A4 (AID 885; active means well fitted curve in the direction sought with a large enough effect; an effect the other way counts as inactive or inconclusive; further: nearly all actives have a fitted effect of over 65% in size)
Procedure, shortened: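 Using 20nM recombinant human CYP3A4 in potassium phosphate (200mM), substrate Luciferin-PPXE at 25uM, luminescent luciferin detection followed a 60-min RT NADPH reaction; data scaled to 57 uM ketoconazole.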

[18] = measured here: cell count channel max response
[19] = measured here: lipid channel max response

Sequence of Cytochrome P450 1A2 (Homo sapiens) (P05177 whole entry, looked up): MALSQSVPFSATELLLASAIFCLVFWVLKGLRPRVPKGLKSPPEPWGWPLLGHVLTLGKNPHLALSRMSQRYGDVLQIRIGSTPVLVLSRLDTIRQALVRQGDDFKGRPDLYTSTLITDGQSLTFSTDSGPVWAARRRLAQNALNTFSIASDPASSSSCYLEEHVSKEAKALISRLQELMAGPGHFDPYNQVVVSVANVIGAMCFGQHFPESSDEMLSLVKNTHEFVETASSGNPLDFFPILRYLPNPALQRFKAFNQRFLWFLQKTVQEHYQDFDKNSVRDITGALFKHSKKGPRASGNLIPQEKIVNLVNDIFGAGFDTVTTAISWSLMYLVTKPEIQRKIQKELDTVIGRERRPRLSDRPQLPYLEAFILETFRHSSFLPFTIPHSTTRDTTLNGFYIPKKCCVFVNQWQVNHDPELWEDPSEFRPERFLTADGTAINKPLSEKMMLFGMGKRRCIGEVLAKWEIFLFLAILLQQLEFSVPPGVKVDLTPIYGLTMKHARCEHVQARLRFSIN
Sequence of Glucocorticoid receptor (Homo sapiens) (P04150 whole entry, looked up, the tested form may be a part): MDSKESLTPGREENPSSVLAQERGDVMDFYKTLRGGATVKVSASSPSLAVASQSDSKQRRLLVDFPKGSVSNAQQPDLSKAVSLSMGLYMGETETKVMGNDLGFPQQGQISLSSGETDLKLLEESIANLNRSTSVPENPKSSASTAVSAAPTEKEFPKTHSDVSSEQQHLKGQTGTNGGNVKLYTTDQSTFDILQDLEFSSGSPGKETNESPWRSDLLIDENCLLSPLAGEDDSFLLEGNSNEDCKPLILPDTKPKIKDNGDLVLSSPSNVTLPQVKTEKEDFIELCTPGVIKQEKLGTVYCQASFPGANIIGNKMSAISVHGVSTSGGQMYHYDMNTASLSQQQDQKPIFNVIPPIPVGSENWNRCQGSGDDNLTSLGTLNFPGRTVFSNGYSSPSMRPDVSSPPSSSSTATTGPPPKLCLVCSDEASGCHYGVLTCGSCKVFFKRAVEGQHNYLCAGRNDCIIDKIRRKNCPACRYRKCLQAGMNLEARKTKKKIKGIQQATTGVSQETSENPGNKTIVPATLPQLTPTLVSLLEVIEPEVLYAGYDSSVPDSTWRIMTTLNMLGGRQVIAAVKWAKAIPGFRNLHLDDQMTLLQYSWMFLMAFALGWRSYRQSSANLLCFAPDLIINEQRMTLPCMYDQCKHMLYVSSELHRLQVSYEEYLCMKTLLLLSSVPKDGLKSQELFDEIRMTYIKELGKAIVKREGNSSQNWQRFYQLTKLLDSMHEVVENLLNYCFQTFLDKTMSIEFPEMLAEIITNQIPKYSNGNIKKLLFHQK
Sequence of Ubiquitin carboxyl-terminal hydrolase 1 (Homo sapiens) (O94782 whole entry, looked up): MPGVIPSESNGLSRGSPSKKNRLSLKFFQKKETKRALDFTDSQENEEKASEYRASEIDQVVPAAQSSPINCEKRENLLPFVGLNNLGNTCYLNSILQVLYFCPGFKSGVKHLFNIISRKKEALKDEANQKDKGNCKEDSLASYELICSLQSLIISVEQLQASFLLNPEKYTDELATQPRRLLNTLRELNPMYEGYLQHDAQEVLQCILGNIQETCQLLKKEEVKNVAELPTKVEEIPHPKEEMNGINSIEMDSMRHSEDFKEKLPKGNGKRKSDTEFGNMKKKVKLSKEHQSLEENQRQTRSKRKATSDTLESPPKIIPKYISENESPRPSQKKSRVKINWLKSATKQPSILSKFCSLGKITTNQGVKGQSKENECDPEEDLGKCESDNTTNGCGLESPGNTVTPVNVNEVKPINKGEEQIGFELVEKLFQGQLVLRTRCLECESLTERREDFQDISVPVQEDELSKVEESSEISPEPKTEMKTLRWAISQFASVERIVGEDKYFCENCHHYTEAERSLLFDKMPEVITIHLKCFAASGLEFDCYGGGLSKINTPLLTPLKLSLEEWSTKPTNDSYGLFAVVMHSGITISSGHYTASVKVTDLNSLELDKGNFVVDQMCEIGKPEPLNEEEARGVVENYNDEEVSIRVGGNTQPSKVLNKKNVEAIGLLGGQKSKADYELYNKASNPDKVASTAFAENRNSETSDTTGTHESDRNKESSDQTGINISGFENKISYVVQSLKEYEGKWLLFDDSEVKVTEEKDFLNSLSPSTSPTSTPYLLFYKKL
Sequence of 3',5'-cyclic-AMP phosphodiesterase 4B (Homo sapiens) (Q07343 whole entry, looked up): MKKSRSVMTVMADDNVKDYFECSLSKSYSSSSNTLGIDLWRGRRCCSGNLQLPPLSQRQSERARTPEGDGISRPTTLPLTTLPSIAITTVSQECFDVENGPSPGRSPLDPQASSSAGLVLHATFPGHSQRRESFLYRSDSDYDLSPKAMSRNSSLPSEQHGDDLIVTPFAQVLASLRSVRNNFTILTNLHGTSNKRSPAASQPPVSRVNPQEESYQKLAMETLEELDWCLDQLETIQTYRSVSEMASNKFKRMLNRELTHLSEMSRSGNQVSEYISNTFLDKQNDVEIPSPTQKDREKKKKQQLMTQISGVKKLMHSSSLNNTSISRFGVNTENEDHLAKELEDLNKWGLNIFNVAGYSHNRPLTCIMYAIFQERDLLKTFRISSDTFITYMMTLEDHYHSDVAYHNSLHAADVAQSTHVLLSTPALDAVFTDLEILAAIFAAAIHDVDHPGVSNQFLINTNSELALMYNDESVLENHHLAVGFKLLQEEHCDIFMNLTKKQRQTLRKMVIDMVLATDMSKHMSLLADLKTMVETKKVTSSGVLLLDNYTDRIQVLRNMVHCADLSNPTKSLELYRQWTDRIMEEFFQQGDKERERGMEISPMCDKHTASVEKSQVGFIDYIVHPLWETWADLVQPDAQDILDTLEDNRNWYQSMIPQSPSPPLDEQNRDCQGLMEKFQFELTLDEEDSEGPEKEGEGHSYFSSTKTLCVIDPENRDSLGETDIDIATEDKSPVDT
Sequence of Lysosomal acid glucosylceramidase (Homo sapiens) (P04062 whole entry, looked up): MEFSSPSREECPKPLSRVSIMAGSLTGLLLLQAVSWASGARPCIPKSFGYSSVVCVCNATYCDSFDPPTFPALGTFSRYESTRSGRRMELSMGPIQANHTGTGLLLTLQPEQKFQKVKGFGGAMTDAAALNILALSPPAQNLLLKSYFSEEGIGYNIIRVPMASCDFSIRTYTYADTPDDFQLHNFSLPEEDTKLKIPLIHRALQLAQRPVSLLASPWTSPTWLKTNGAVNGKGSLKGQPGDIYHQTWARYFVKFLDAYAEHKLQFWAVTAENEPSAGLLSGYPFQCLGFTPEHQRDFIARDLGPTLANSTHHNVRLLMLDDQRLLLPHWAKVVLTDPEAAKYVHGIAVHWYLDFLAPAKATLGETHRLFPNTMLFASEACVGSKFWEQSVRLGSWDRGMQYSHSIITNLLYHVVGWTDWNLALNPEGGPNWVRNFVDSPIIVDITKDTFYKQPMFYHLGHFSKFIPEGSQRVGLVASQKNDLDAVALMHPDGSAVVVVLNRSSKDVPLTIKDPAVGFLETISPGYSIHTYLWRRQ
Sequence of ATP-dependent 6-phosphofructokinase (Trypanosoma brucei brucei) (O15648 whole entry, looked up): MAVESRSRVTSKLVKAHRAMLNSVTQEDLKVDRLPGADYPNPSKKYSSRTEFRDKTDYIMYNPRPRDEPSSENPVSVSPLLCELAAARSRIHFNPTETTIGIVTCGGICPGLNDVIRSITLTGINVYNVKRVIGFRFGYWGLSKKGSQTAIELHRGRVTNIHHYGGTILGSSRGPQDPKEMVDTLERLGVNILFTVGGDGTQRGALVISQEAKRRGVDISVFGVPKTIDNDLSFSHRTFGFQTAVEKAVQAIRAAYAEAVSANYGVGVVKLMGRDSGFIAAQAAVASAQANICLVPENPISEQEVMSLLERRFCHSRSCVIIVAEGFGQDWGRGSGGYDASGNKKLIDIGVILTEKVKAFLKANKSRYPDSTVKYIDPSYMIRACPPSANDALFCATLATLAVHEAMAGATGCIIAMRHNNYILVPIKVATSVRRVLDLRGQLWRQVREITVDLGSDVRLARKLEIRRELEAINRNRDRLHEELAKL
Sequence of Cytochrome P450 3A4 (Homo sapiens) (P08684 whole entry, looked up): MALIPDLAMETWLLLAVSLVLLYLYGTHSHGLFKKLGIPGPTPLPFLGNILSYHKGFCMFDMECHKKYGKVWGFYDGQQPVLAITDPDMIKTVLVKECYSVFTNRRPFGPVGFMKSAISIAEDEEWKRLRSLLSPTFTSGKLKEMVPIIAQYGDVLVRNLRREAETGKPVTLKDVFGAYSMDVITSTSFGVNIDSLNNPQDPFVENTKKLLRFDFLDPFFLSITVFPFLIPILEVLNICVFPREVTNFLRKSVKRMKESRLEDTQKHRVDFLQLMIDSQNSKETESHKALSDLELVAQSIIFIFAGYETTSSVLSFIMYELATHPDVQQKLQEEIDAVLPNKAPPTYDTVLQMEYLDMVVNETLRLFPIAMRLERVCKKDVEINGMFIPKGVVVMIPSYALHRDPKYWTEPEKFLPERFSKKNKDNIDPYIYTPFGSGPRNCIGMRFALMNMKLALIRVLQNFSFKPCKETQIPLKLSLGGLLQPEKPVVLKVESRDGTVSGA
Sequence of Luciferin 4-monooxygenase (Photinus pyralis) (P08659 whole entry, looked up): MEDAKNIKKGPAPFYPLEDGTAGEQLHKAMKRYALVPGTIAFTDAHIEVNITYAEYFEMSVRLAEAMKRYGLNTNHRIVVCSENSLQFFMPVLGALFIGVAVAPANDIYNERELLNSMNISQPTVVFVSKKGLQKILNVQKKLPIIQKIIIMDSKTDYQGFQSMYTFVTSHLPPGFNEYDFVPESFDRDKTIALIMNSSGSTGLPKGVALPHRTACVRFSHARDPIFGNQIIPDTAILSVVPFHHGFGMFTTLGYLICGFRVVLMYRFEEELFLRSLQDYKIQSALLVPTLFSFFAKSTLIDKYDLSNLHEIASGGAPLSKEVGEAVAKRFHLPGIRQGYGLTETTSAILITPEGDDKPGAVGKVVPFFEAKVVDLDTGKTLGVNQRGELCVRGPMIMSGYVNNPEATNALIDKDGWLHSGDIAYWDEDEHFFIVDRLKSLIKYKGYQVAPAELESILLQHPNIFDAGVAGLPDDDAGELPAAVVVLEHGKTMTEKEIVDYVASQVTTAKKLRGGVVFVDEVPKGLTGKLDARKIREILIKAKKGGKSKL

C[C@H]1C(=O)O[C@@H]2CCN3CC=C(COC(=O)[C@@](C)(O)[C@@]1(C)O)[C@H]23
inactive: outcome [1] | Potency [2] | activity change, negative = inhibition ([3]; at 17.2 µM (top of the series)) 3.38% | outcome [4] | Potency [5] > 20.6 µM | Potency [6] > 20.6 µM | outcome [7] | activity change, negative = inhibition ([8]; at 25.7 µM (top of the series)) -2.11% | Potency [9]
4.14%: max response [8, 18]
3.19%: max response [8, 19]

COc1ccc2c(c1OC)CN1CCc3cc4c(cc3[C@H]1C2)OCO4
-16.8%: max response [8, 18]
inactive: outcome [1] | activity change, negative = inhibition ([3]; at 17.2 µM (top of the series)) -25.2% | outcome [4] | Potency [5] > 20.6 µM | Potency [6] > 20.6 µM | outcome [7] | Potency [10] | activity change, negative = inhibition ([8]; at 25.7 µM (top of the series)) -2.73% | Potency [12] | Potency [9] | Potency [13]
-19%: max response [8, 19]
active: Potency [2] 1.58 µM | Potency [11] 0.0631 µM | Potency ([14]; parasite line A) 2 µM | Potency (C2A) 2.24 µM | Potency (CP185) 2.51 µM | Potency (FAB9) 3.16 µM

C[N+]1(C)[C@@H]2CC[C@H]1CC(OC(=O)[C@@H](CO)c1ccccc1)C2 (some centres undefined)
inactive: outcome [1] | Potency [2] | outcome [4] | Potency [5] > 46 µM and > 20.6 µM | Potency [6] > 46 µM and > 20.6 µM | outcome [7] | activity change, negative = inhibition ([8]; at 25.7 µM (top of the series)) -3.15% | Potency [12] | Potency [9] | Potency [13] | activity, negative = inhibition ([14]; parasite line A) -5.22% | activity, negative = inhibition ([14]; parasite line B) 11.2% | Potency (C2A) | Potency (CP185) | Potency (FAB9)
-7.55%: max response [8, 18]
active: activity change, negative = inhibition ([3]; at 17.2 µM (top of the series)) -48.4% | activity change, negative = inhibition ([3]; at 38 µM (top of the series)) -61.2%
-13.1%: max response [8, 19]

C=C1[C@@H]2CC[C@H]3[C@@]4(C)C[C@@H](O[C@@H]5O[C@H](CO)[C@H](OS(=O)(=O)O)[C@@H](OS(=O)(=O)O)[C@@H]5OC(=O)CC(C)C)C[C@@H](C(=O)O)[C@H]4CC[C@@]3(C2)[C@H]1O
inactive: outcome [1] | Potency [2] | activity change, negative = inhibition ([3]; at 17.2 µM (top of the series)) 13.2% | outcome [4] | Potency [5] > 20.6 µM | Potency [6] > 20.6 µM | outcome [7] | Potency [10] | activity change, negative = inhibition ([8]; at 25.7 µM (top of the series)) -6.46% | Potency [9]
-28.9%: max response [8, 19]
-23.7%: max response [8, 18]

CN1CCCC2(CCN(C(=O)c3csnn3)CC2)C1
-6.49%: max response [8, 19]
inactive: Potency [15] > 11.4 µM | outcome [1] | Potency [2] | Potency [6] > 46 µM | outcome [7] | Potency [10] | activity change, negative = inhibition ([8]; at 57.5 µM (top of the series)) -1.92%
-8.1%: max response [8, 18]

c1cnc(N2CCCC3(CCNCC3)C2)nc1
19.3%: max response [8, 19]
9.32%: max response [8, 18]
inactive: Potency [15] > 11.4 µM | outcome [1] | outcome [4] | Potency [6] > 46 µM | outcome [7] | Potency [10] | activity change, negative = inhibition ([8]; at 57.5 µM (top of the series)) 7.13%

C[C@]12CC[C@H](O)C[C@@H]1CC[C@H]1[C@H]2CC[C@]2(C)C(=O)CC[C@@H]12
inactive: outcome [1] | Potency [2] | activity change, negative = inhibition ([3]; at 17.2 µM (top of the series)) 4.61% and 4.01% and -7.96% | activity change, negative = inhibition ([3]; at 38 µM (top of the series)) 8.64% | outcome [4] | Potency [5] > 46 µM and > 20.6 µM | Potency [6] > 46 µM and > 20.6 µM | outcome [7] | Potency [10] | Potency [16] | Potency [17] | activity change, negative = inhibition ([8]; at 25.7 µM (top of the series)) -2.44% and -2.6% and -5.42% | Potency [9]
-9.77% and -5.73% and -17.9%: max response [8, 18]
-12.1% and -8.44% and -22.6%: max response [8, 19]
